Source: PubChem BioAssay (NCI)
The panel holds about 83,000 compounds, 20% with a hit somewhere; the sample as a whole holds those more often.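 Single-dose data. Exposure time 48 hours. Values below 10 considered active.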 Active and inactive are the calls of the source.

Columns and labels:
Experiment in all cases: NCI-60 one-dose screen, 48 h (100 = growth as untreated, 0 = no growth, -100 = all killed)
Conditions in all cases: 10 µM
RPMI-8226 leukemia = test system: RPMI-8226 leukemia
OVCAR-8 ovarian = test system: OVCAR-8 ovarian
OVCAR-5 ovarian = test system: OVCAR-5 ovarian
OVCAR-4 ovarian = test system: OVCAR-4 ovarian
SK-OV-3 ovarian = test system: SK-OV-3 ovarian
IGROV1 ovarian = test system: IGROV1 ovarian
OVCAR-3 ovarian = test system: OVCAR-3 ovarian
HS 578T breast = test system: HS 578T breast
NCI/ADR-RES ovarian = test system: NCI/ADR-RES ovarian
T-47D breast = test system: T-47D breast
BT-549 breast = test system: BT-549 breast
MDA-MB-435 melanoma = test system: MDA-MB-435 melanoma
SW-620 colon = test system: SW-620 colon
MCF7 breast = test system: MCF7 breast
HCT-116 colon = test system: HCT-116 colon
HCC-2998 colon = test system: HCC-2998 colon
KM12 colon = test system: KM12 colon

Measured: growth

COc1cc(-c2nc(-c3nnc(-c4ccc(F)c(Cl)c4)o3)c3ccccn23)cc(OC)c1OC
active: OVCAR-8 ovarian -28.2% | OVCAR-4 ovarian -40.4% | SK-OV-3 ovarian -4.85% | BT-549 breast 2.74% | HCT-116 colon -31.5% | KM12 colon 5.68%
inactive: RPMI-8226 leukemia 35.3% | OVCAR-5 ovarian 67.6% | IGROV1 ovarian 72.9% | OVCAR-3 ovarian 22.3% | HS 578T breast 58.6% | NCI/ADR-RES ovarian 21% | T-47D breast 30.4% | MDA-MB-435 melanoma 49.8% | SW-620 colon 58.7% | MCF7 breast 15.5% | HCC-2998 colon 64.1%

Cc1cc(N(CCCNc2ccnc3cc(Cl)ccc23)Cc2cccs2)nc(Cl)n1
inactive: OVCAR-8 ovarian 44.7% | OVCAR-5 ovarian 69.1% | OVCAR-4 ovarian 31.8% | SK-OV-3 ovarian 42.4% | IGROV1 ovarian 50.8% | OVCAR-3 ovarian 55.7% | HS 578T breast 65.4% | NCI/ADR-RES ovarian 36.4% | T-47D breast 22.1% | BT-549 breast 33.7% | MDA-MB-435 melanoma 48.9% | SW-620 colon 32.9% | MCF7 breast 40.8% | HCT-116 colon 21.4% | HCC-2998 colon 36.8% | KM12 colon 39.1%
active: RPMI-8226 leukemia -6.73%

Nc1ccccc1NC(=O)CCCCC(=O)Nc1ccc2c(c1)/C(=C/c1ccc[nH]1)C(=O)N2
inactive: RPMI-8226 leukemia 56.2% | OVCAR-8 ovarian 78.5% | OVCAR-5 ovarian 96.5% | OVCAR-4 ovarian 52.1% | SK-OV-3 ovarian 72.5% | IGROV1 ovarian 59.8% | OVCAR-3 ovarian 65.8% | HS 578T breast 52.3% | NCI/ADR-RES ovarian 107% | T-47D breast 59.6% | BT-549 breast 33.9% | MDA-MB-435 melanoma 68.8% | SW-620 colon 91.3% | MCF7 breast 35% | HCT-116 colon 82.7% | HCC-2998 colon 87.5% | KM12 colon 15.9%

Cc1cc(C)c2c(n1)sc1c(Nc3ccc(Cl)cc3)ncnc12
inactive: RPMI-8226 leukemia 23.7% | OVCAR-5 ovarian 29% | OVCAR-4 ovarian 84.4% | SK-OV-3 ovarian 35.2% | IGROV1 ovarian 70.8% | OVCAR-3 ovarian 33.3% | HS 578T breast 76.5% | NCI/ADR-RES ovarian 15.1% | T-47D breast 23.4% | BT-549 breast 29.8% | MDA-MB-435 melanoma 27.3% | SW-620 colon 34% | MCF7 breast 16.5% | HCT-116 colon 15.1% | HCC-2998 colon 54.4% | KM12 colon 43.1%
active: OVCAR-8 ovarian 4.06%

CCN(CC)CCOc1nc2ccccc2c2c1-c1ccc(OC)cc1C2=O
inactive: OVCAR-5 ovarian 25.8% | SK-OV-3 ovarian 43.5% | T-47D breast 47.1% | BT-549 breast 60.8% | HCC-2998 colon 14.8%
active: RPMI-8226 leukemia -14.3% | OVCAR-8 ovarian 6.78% | OVCAR-4 ovarian 6.09% | IGROV1 ovarian -37.9% | OVCAR-3 ovarian -18.6% | HS 578T breast 1.77% | NCI/ADR-RES ovarian -12.8% | MDA-MB-435 melanoma -6.62% | SW-620 colon -13.3% | MCF7 breast 0.376% | HCT-116 colon -93% | KM12 colon -45.2%

CCCCN(CCCC)c1cc(C(=O)CCCCCN)c2ccccc2n1
active: RPMI-8226 leukemia -67.9% | OVCAR-8 ovarian 9.35% | IGROV1 ovarian -73.6% | OVCAR-3 ovarian -96.9% | MDA-MB-435 melanoma -52.1% | HCT-116 colon -95.6% | HCC-2998 colon -31.4% | KM12 colon -93.3%
inactive: OVCAR-5 ovarian 105% | OVCAR-4 ovarian 100% | SK-OV-3 ovarian 101% | HS 578T breast 96% | NCI/ADR-RES ovarian 71.6% | T-47D breast 92.9% | BT-549 breast 68.2% | SW-620 colon 39.8% | MCF7 breast 40%

CC1CC(=O)OC(C)C1 (centres undefined)
inactive: RPMI-8226 leukemia 104% | OVCAR-8 ovarian 104% | OVCAR-5 ovarian 105% | OVCAR-4 ovarian 97.6% | SK-OV-3 ovarian 101% | IGROV1 ovarian 107% | OVCAR-3 ovarian 116% | HS 578T breast 112% | NCI/ADR-RES ovarian 112% | T-47D breast 107% | BT-549 breast 114% | MDA-MB-435 melanoma 96.7% | SW-620 colon 107% | MCF7 breast 91.1% | HCT-116 colon 104% | HCC-2998 colon 92.5% | KM12 colon 110%

Cc1ccc(NC(=O)NC2CCCCC2)cc1
inactive: RPMI-8226 leukemia 108% | OVCAR-8 ovarian 106% | OVCAR-5 ovarian 103% | OVCAR-4 ovarian 114% | SK-OV-3 ovarian 95.8% | IGROV1 ovarian 105% | OVCAR-3 ovarian 109% | HS 578T breast 107% | NCI/ADR-RES ovarian 110% | T-47D breast 93.2% | BT-549 breast 115% | MDA-MB-435 melanoma 105% | SW-620 colon 108% | MCF7 breast 93.8% | HCT-116 colon 105% | HCC-2998 colon 111% | KM12 colon 101%

Nc1c(C(=O)Nc2cccc3ccccc23)sc2nc3c(cc12)C(=O)CCC3
active: SK-OV-3 ovarian 5.64% | OVCAR-3 ovarian -26.7% | NCI/ADR-RES ovarian 2.15% | MDA-MB-435 melanoma -37.3%
inactive: RPMI-8226 leukemia 15.7% | OVCAR-8 ovarian 21% | OVCAR-5 ovarian 40.3% | OVCAR-4 ovarian 47.7% | IGROV1 ovarian 23.7% | HS 578T breast 14.2% | T-47D breast 47.5% | BT-549 breast 57% | SW-620 colon 21.3% | MCF7 breast 13.6% | HCT-116 colon 17.5% | HCC-2998 colon 11.9% | KM12 colon 25.9%

COc1ccc(-c2nn(-c3cccc(NC(=O)Nc4cc(C(F)(F)F)cc(C(F)(F)F)c4)c3)cc2-c2ccncc2)cc1Cl
inactive: OVCAR-5 ovarian 18.7% | OVCAR-4 ovarian 16.4% | SW-620 colon 10.9%
active: RPMI-8226 leukemia -25.1% | OVCAR-8 ovarian 1.12% | SK-OV-3 ovarian 8.88% | IGROV1 ovarian 4.91% | OVCAR-3 ovarian 5.75% | HS 578T breast 0.225% | NCI/ADR-RES ovarian 5.83% | T-47D breast 2.31% | BT-549 breast -1.8% | MDA-MB-435 melanoma -42.8% | MCF7 breast 0.561% | HCT-116 colon -22% | HCC-2998 colon 8.03% | KM12 colon -2.5%

COc1ccc(-c2cc(/C=C/C(=O)c3cc(OC)c(OC)c(OC)c3)[nH]n2)cc1OC
active: RPMI-8226 leukemia -39.1% | OVCAR-8 ovarian -17.1% | OVCAR-4 ovarian -51.6% | IGROV1 ovarian -9.4% | OVCAR-3 ovarian -17.5% | T-47D breast -14% | MDA-MB-435 melanoma 4.69% | SW-620 colon -65.6% | MCF7 breast -9.93% | HCT-116 colon -46.5% | HCC-2998 colon -75.7% | KM12 colon -61.6%
inactive: OVCAR-5 ovarian 17.5% | SK-OV-3 ovarian 39.3% | HS 578T breast 71% | NCI/ADR-RES ovarian 12.3% | BT-549 breast 24%

COc1cc(-c2cc(/C=C/C(=O)c3ccc(Cl)c(Cl)c3)[nH]n2)cc(OC)c1OC
active: RPMI-8226 leukemia -20.3%
inactive: OVCAR-8 ovarian 77.8% | OVCAR-5 ovarian 81.9% | OVCAR-4 ovarian 77.4% | SK-OV-3 ovarian 97.3% | IGROV1 ovarian 108% | OVCAR-3 ovarian 86.5% | HS 578T breast 90.1% | NCI/ADR-RES ovarian 75.1% | T-47D breast 37% | BT-549 breast 71% | MDA-MB-435 melanoma 43% | SW-620 colon 60.7% | MCF7 breast 19.3% | HCT-116 colon 36% | HCC-2998 colon 107% | KM12 colon 26.2%
